{"source": "PubChem BioAssay (EPA / NIEHS)", "note": "Active and inactive are the calls of the source. Rule for the calls: active = hit-call score of the fitted dose curve at least 0.9, where 1 is the maximum; inconclusive = response in the unintended direction; inactive = score below 0.9.", "data": [{"target": "Muscarinic acetylcholine receptor M5 (Homo sapiens) (UniProt P08912)", "sequence (P08912 whole entry, looked up)": "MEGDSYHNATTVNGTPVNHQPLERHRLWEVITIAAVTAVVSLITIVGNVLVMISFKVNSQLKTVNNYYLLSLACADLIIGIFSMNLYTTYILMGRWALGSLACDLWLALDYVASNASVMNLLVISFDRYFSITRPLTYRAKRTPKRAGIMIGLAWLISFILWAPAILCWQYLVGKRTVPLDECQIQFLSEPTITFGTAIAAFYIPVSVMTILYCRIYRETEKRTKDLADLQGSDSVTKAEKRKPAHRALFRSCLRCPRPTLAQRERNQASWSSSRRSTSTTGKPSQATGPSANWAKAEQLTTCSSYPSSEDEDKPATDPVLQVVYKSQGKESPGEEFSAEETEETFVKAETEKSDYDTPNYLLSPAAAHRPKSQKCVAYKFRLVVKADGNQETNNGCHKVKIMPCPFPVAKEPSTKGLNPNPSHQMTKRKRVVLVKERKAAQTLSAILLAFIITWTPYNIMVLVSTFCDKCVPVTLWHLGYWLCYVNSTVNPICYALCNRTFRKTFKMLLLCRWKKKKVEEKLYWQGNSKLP", "assay": "NVS_GPCR_hM5: NovaScreen (NVS) G Protein-Coupled Receptor Assay for human Muscarinic, M5 Receptor (AID 2283275)", "protocol": "NVS_GPCR_hM5 is a biochemical, single-readout assay that uses extracted gene-proteins from CHO in a cell-free assay. Measurements were taken 1 hour after chemical dosing in a 96-well plate.NVS_GPCR_hM5 is one of one assay component(s) measured or calculated from the NVS_GPCR_hM5 assay. It is designed to make measurements of radioligand binding, a form of binding reporter, as detected with scintillation counting signals by Filter-based radiodetection technology.Data from the assay component NVS_GPCR_hM5 was analyzed into 1 assay endpoint. This assay endpoint, NVS_GPCR_hM5, was analyzed in the positive analysis fitting direction relative to DMSO as the negative control and baseline of activity. Using a type of binding reporter, loss-of-signal activity can be used to understand changes in the binding as they relate to the gene CHRM5. Furthermore, this assay endpoint can be referred to as a primary readout, because the performed assay has only produced 1 assay endpoint. To generalize the intended target to other relatable targets, this assay endpoint is annotated to the gpcr intended target family, where the subfamily is rhodopsin-like receptor.\nBinding assays used specific radioligands (tritiated, iodinated) with non-radioactive competitive displacement ligands in agonist or antagonist protocols (as indicated) and various reference compounds and inhibitors to titrate specific binding to receptors and transporters. Most enzyme assays (CYPs, kinases, phosphatases, proteases, HDACs) used recombinant protein and specific substrates (fluorescence mostly, some colorimetric and radioactive) and inhibitors, followed by a biochemical separation of substrate and product. All assays for the biochemical HTS were initially run in duplicate at a single concentration (10 uM for CYP450 assays and 25 uM for all others). Assay-chemical combinations meeting a pre-defined threshold (e.g., 30% inhibition and other criteria defined below) were then run in singleton concentration-response format with maximum concentration of 20 uM for CYPs and 50 uM for all others. Each assay was run with positive and negative controls, and concurrent controls on every plate. The follow-up (secondary) screen tested active chemical-pairs in concentration series, as well as a few additional assays not tested in the primary screen, some selected negative inactives, and several cases re-run in the concentration series for confirmatory purposes.", "values": [{"smiles": "CN(C)C(=O)C1(N2CCCCC2)CCN(CC[C@@]2(c3ccc(Cl)c(Cl)c3)CN(C(=O)c3ccccc3)CCO2)CC1", "AC50": "6.44 µM (active)"}, {"smiles": "c1ccc(C[n+]2cccc3ccccc32)cc1", "AC50": "11.8 µM (active)"}, {"smiles": "Cc1occc1C(=O)Nc1ccc(C(=O)N2CCC(F)(F)/C(=C\\C(=O)N3CCC(N4CCCCC4)CC3)c3ccccc32)cc1", "AC50": "5.91 µM (active)"}, {"smiles": "COc1cccc([C@H](O)C2CCN(CCc3ccc(F)cc3)CC2)c1OC", "outcome": "inactive"}, {"smiles": "COc1cc(C(=O)NC2CCN(C)CC2)ccc1Nc1ncc2c(n1)N(C1CCCC1)CC(F)(F)C(=O)N2C", "AC50": "11.9 µM (active)"}, {"smiles": "Clc1cc(Cl)c2c(c1)N=C1CCCCCN1C2", "AC50": "2.01 µM (active)"}, {"smiles": "CCN(Cc1cccnc1)C(=O)c1cccc(Cl)c1[C@]1(C)C(=O)N(Cc2ccc(OC)cc2OC)c2ccc(Cl)cc21", "AC50": "4.06 µM (active)"}, {"smiles": "O=C1c2ccccc2C(=O)N1CCc1noc(-c2ccc(CN3CCCCCC3)s2)n1", "AC50": "7.99 µM (active)"}, {"smiles": "CCOC(=O)O[C@H](C)OC(=O)c1ccc2c(c1)cc(C(=O)NC1CCN(C(C)C)CC1)n2Cc1cc(-c2ccc(Cl)s2)on1", "AC50": "1.79 µM (active)"}, {"smiles": "CCN(CC)C(=O)c1cc(S(=O)(=O)Cc2ccccc2)c(N2CCC(c3ccccc3)CC2)cc1N(CC)CCN(C)C", "AC50": "6.24 µM (active)"}, {"smiles": "NCc1cccc(C2CCN(C(=O)c3ccc(C#Cc4ccccc4F)o3)CC2)c1", "AC50": "4.14 µM (active)"}, {"smiles": "COc1ccc2cc(S(=O)(=O)N[C@H](CC(=O)N[C@H](Cc3ccc(CN4[C@H](C)CCC[C@@H]4C)cc3)C(=O)N(C)C(C)C)c3ccc4c(c3)OCO4)ccc2c1", "AC50": "4.37 µM (active)"}, {"smiles": "Cc1cc(F)ccc1-c1cc(N2CC[C@@H](O)[C@H]2CO)ncc1N(C)C(=O)C(C)(C)c1cc(C(F)(F)F)cc(C(F)(F)F)c1", "AC50": "15 µM (active)"}, {"smiles": "CCCCCCCCCCCC[N+](C)(C)C", "AC50": "1.93 µM (active)"}, {"smiles": "CN(C)c1ccc(C(=C2C=CC(=[N+](C)C)C=C2)c2ccc(N(C)C)cc2)cc1", "AC50": "0.861 µM (active)"}]}]}
